Eight compounds from PubChem BioAssay (NCI) can be followed below.

Holding throughout (assay): NCI-60 one-dose screen, 48 h (100 = growth as untreated, 0 = no growth, -100 = all killed)
For one assay, the system named is K-562 leukemia. The following applies: 10 µM unless noted.
Another assay has as its system MALME-3M melanoma. The following applies: 10 µM unless noted.
The subject of the next assay is MDA-MB-231 breast. To be noted: 10 µM unless noted.
A further assay relates to RXF 393 renal. The following applies: 10 µM unless noted.
The next assay concerns SF-268 CNS. To be noted: 10 µM unless noted.
Another assay concerns SF-295 CNS. The following applies: 10 µM unless noted.
Another assay concerns SF-539 CNS. The following applies: 10 µM unless noted.
The test system of a further assay is UACC-257 melanoma. The following applies: 10 µM unless noted.
The next assay relates to M14 melanoma. To be noted: 10 µM unless noted.
A further assay relates to HCT-15 colon. To be noted: 10 µM unless noted.
The test system of the next assay is HT29 colon. To be noted: 10 µM unless noted.
In a further assay the test system is SNB-75 CNS. To be noted: 10 µM unless noted.
A further assay concerns SNB-19 CNS. The following applies: 10 µM unless noted.
A further assay concerns U251 CNS. To be noted: 10 µM unless noted.
The test system of a further assay is PC-3 prostate. To be noted: 10 µM unless noted.
The test system of another assay is SK-MEL-5 melanoma. To be noted: 10 µM unless noted.
Another assay deals with UACC-62 melanoma. The following applies: 10 µM unless noted.
In the next assay the test system is LOX IMVI melanoma. To be noted: 10 µM unless noted.
Another assay concerns SK-MEL-28 melanoma. The following applies: 10 µM.
The subject of a further assay is SK-MEL-2 melanoma. The following applies: 10 µM unless noted.

Each structure is given as a SMILES string. This is part of a sample that, as a whole, favours compounds with a hit. Of some 83,000 tested, about 20% had one in any assay.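 Interpretation: 100, growth as untreated; towards 0, rising growth inhibition; 0, no net growth; 0 to -100, cell death. Compounds scoring below 10 were considered active.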 Values without a mark were called inactive. The source made the active and inactive calls.

Turning to `CCN(CC)CCNC(=O)C(Cl)=C1C(Cl)=C(Cl)C(Cl)=C1Cl`, the growth is 24.2% in the assay on K-562 leukemia; 58% in the assay on MALME-3M melanoma; 50.1% in the assay with MDA-MB-231 breast; 66.9% with RXF 393 renal; 52% with SF-268 CNS; 71.7% with SF-295 CNS. Also, the growth was 60.1% in the assay on SF-539 CNS; 44.3% in the assay with UACC-257 melanoma; 38.7% in the assay on M14 melanoma; 50.5% with HCT-15 colon; 41.3% in the assay with HT29 colon; 48.4% in the assay on SNB-75 CNS. The growth in the assay with SNB-19 CNS was 85.5%; in the assay on U251 CNS, 40.8%; in the assay on PC-3 prostate it was 56.2%; with SK-MEL-5 melanoma, 47%; in the assay with UACC-62 melanoma it was 55.1%; in the assay with LOX IMVI melanoma it was 22.6%. Besides, the growth with SK-MEL-28 melanoma was 72.7%; with SK-MEL-2 melanoma, 47.6%.

For `COC(=O)c1ccc(NC(=O)CSc2nc3ccccc3c(=O)n2-c2ccccc2)cc1`, the growth was 95.1% in the assay on K-562 leukemia; 109% in the assay on MALME-3M melanoma; 95.7% with MDA-MB-231 breast; 111% with RXF 393 renal; 92% with SF-268 CNS; 102% with SF-295 CNS. Moreover, the growth in the assay on SF-539 CNS was 100%; in the assay on UACC-257 melanoma it was 90.4%; in the assay with M14 melanoma, 105%; with HCT-15 colon, 105%; in the assay with HT29 colon it was 108%; in the assay with SNB-75 CNS, 92.1%. Besides, the growth with SNB-19 CNS was 99.3%; in the assay with U251 CNS it was 102%; in the assay with PC-3 prostate, 103%; in the assay on SK-MEL-5 melanoma it was 94%; in the assay with UACC-62 melanoma it was 96.3%; with LOX IMVI melanoma it was 98.4%. In addition, the growth in the assay on SK-MEL-28 melanoma was 113%; with SK-MEL-2 melanoma it was 105%.

For the compound `Cc1c(-c2noc(-c3ccc([N+](=O)[O-])cc3)n2)no[n+]1[O-]`, the growth in the assay on K-562 leukemia is 93.7%; in the assay on MALME-3M melanoma it was 99.5%; in the assay with MDA-MB-231 breast, 95.4%; with RXF 393 renal, 102%; in the assay on SF-268 CNS, 92.6%; in the assay with SF-295 CNS it was 99.9%. Besides, the growth is 97.4% in the assay on SF-539 CNS; 106% in the assay with UACC-257 melanoma; 93.8% in the assay on M14 melanoma; 93.1% in the assay on HCT-15 colon; 105% in the assay on HT29 colon; 89.8% in the assay with SNB-75 CNS. In addition, the growth with SNB-19 CNS is 99.8%; with U251 CNS it was 99.8%; with PC-3 prostate it was 92.5%; in the assay with SK-MEL-5 melanoma it was 92.1%; in the assay with UACC-62 melanoma it was 87.6%; in the assay on LOX IMVI melanoma it was 97.7%. For the same compound, the growth in the assay with SK-MEL-28 melanoma was 108%.

As for `C#CCn1cc(C=C2C(=O)N(C)C(=O)N(C)C2=O)c2cc(Cl)ccc21`, the growth in the assay with K-562 leukemia was 106%; in the assay with MALME-3M melanoma, 97.9%; with MDA-MB-231 breast it was 105%; with RXF 393 renal it was 103%; in the assay with SF-268 CNS, 96.8%; in the assay on SF-295 CNS, 96.4%. The growth in the assay on SF-539 CNS was 94.5%; with UACC-257 melanoma, 112%; in the assay on M14 melanoma it was 108%; in the assay on HCT-15 colon, 111%; in the assay with HT29 colon it was 118%; in the assay on SNB-75 CNS, 91.6%. In addition, the growth in the assay on SNB-19 CNS is 105%; with U251 CNS it was 113%; with PC-3 prostate, 103%; in the assay with SK-MEL-5 melanoma, 99.5%; in the assay on UACC-62 melanoma it was 94%; in the assay on LOX IMVI melanoma, 96.8%. For the same compound, in the assay on SK-MEL-28 melanoma, the growth is 113%.

Turning to `Oc1ccc(-c2nc(-c3ccc4oc5ccc(-c6[nH]c(-c7ccc(O)cc7)nc6-c6ccccc6)cc5c4c3)c(-c3ccccc3)[nH]2)cc1`, the growth in the assay with K-562 leukemia is 22.7%; in the assay on MALME-3M melanoma, 43.1%; with MDA-MB-231 breast, 59.5%; in the assay on RXF 393 renal, 84.9%; with SF-268 CNS, 63.5%; in the assay with SF-295 CNS it was 15.6%. In addition, the growth in the assay on SF-539 CNS was 79.4%; with UACC-257 melanoma, 34.5%; with M14 melanoma, 65.5%; in the assay with HCT-15 colon, 78.8%; in the assay on HT29 colon, 34.6%; in the assay on SNB-75 CNS, 39.2%. Moreover, the growth in the assay with SNB-19 CNS was 63.5%; in the assay with U251 CNS, 58.2%; with PC-3 prostate, 52.1%; with SK-MEL-5 melanoma, 70.8%; in the assay with UACC-62 melanoma, 49.9%; in the assay with LOX IMVI melanoma, 67.5%. Besides, the figures for the growth in the assay with SK-MEL-28 melanoma and in the assay with SK-MEL-2 melanoma were 77.8% and 93.7%, respectively.

Take `CCN(CC)CCCNc1ccnc2cc3ccccc3cc12`: the growth in the assay on K-562 leukemia was 66.3%; in the assay with MALME-3M melanoma, 40.6%; in the assay on MDA-MB-231 breast, 56.4%; with RXF 393 renal, 35.7%; in the assay on SF-268 CNS, 60.2%; in the assay on SF-295 CNS it was -34% (active). Besides, the growth was 30.8% in the assay on SF-539 CNS; 75.5% in the assay on UACC-257 melanoma; 81.9% in the assay on M14 melanoma; 43.2% with HCT-15 colon; 74.6% with HT29 colon; 36.6% in the assay on SNB-75 CNS. The growth in the assay on SNB-19 CNS was 71.3%; in the assay on U251 CNS, 46.8%; with PC-3 prostate it was 60.7%; in the assay on SK-MEL-5 melanoma, 50.6%; in the assay on UACC-62 melanoma, 69.8%; with LOX IMVI melanoma, 53.9%. The growth with SK-MEL-28 melanoma is 65.3%; in the assay with SK-MEL-2 melanoma, 57%.

As for `NCCCNc1nc2ccccc2c2c(=O)c3cc(F)ccc3sc12`, the growth in the assay on K-562 leukemia was -50.4% (active); in the assay with MALME-3M melanoma, 76.7%; in the assay on MDA-MB-231 breast it was -53.1% (active); with RXF 393 renal it was 41.9%; with SF-268 CNS, 34.3%; in the assay with SF-295 CNS, 85.9%. Further, the growth is 55.2% in the assay with SF-539 CNS; 68.1% in the assay with UACC-257 melanoma; -55.5% (active) in the assay on M14 melanoma; -49.3% (active) in the assay on HCT-15 colon; -50.9% (active) in the assay on HT29 colon; 25% with SNB-75 CNS. The growth with SNB-19 CNS is 44.4%; in the assay with U251 CNS, -56.1% (active); with PC-3 prostate it was 18.9%; in the assay with SK-MEL-5 melanoma, 76.4%; in the assay on UACC-62 melanoma, -76.1% (active); with LOX IMVI melanoma, -92.1% (active). The growth in the assay on SK-MEL-28 melanoma is 0.2% (active).

For the compound `COc1ccc(Cn2c(Br)c3c(c2-c2cc(OC)c(OC)c(OC)c2)CCc2sc(NC(C)=O)nc2-3)cc1`, the growth is 15.4% in the assay with K-562 leukemia; -6.05% (active) in the assay with MALME-3M melanoma; 62.6% with MDA-MB-231 breast; 32.3% with RXF 393 renal; 37.1% with SF-268 CNS; 3.53% (active) in the assay with SF-295 CNS. Moreover, the growth is 23.1% in the assay with SF-539 CNS; 48% in the assay on UACC-257 melanoma; 47.9% in the assay with M14 melanoma; 51.9% in the assay on HCT-15 colon; 33.7% in the assay on HT29 colon; 25.3% with SNB-75 CNS. Further, the growth was 41% with SNB-19 CNS; 39.2% with U251 CNS; 43.7% in the assay on PC-3 prostate; 16.6% with SK-MEL-5 melanoma; 29.7% in the assay on UACC-62 melanoma; 33.3% in the assay on LOX IMVI melanoma. In addition, the growth in the assay on SK-MEL-28 melanoma was 39.2%.
